Measurements taken from PubChem BioAssay (NCATS).
Where “and” joins values, the source holds several entries; their conditions need not be identical. Equal entries are not always repeated. Results filed as inconclusive are left out. Values without a mark were called inactive. Calls of active or inactive are those of the source. Calls come from the whole dose curve; as a rule, active = well fitted curve in the direction sought with a large enough effect; inconclusive = small, poorly fitted or top-dose-only effect, or another doubt; inactive = no such curve, though single readings can be large; an effect the other way counts as inactive or inconclusive.

How the values were obtained:
HEK293 = experiment: Cytotoxic Profiling of Annotated Libraries Using Quantitative High-Throughput Screening (AID 1296008); conditions: Five cell lines viability, CellTiter-Glo ATP luminescence, 48-72 h; max response: hits give low values; note: nearly all actives have a fitted effect of over 60% in size
How it was run: (§1)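 Cells exposed to compounds for 48 or 72 hr at 37 degrees Celsius. Viability read as ATP-coupled luminescence with CellTiter-Glo after 10 min at room temperature.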

HaCat [1] = experiment: as above; conditions: Five cell lines viability, CellTiter-Glo ATP luminescence, 48-72 h; max response: hits give low values
How it was run: as §1

KB-3-1 = experiment: as above; conditions: Five cell lines viability, CellTiter-Glo ATP luminescence, 48-72 h; max response: hits give low values
How it was run: as §1

NIH3T3 = experiment: as above; conditions: Five cell lines viability, CellTiter-Glo ATP luminescence, 48-72 h; max response: hits give low values
How it was run: as §1

MKL-2 = experiment: qHTS assay to identify novel small-molecules to repurpose for Merkel cell carcinoma treatment (AID 1296009); conditions: MCC and control cell lines, CellTiter-Glo viability, 72 h; series mostly up to 46 µM; note: nearly all actives have a fitted effect of over 60% in size
How it was run: (§2)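 CellTiter-Glo luminescence after 72 hr compound exposure at 37 degree celsius gave cell viability. Libraries NPC and MIPE were run as 8- and 11-point dose responses; RLUs normalized to DMSO (negative) and no-cell (cytotoxicity) controls.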

UISO = experiment: as above; conditions: MCC and control cell lines, CellTiter-Glo viability, 72 h; series mostly up to 46 µM
How it was run: as §2

C33A = experiment: Primary qHTS to identify gynecologic anti-cancer compounds using libraries of approved drugs and bioactive compounds (AID 1345084); conditions: Gynecologic cancer cell panel viability, ATPlite luminescence, 48 h; series mostly up to 57.5 µM; note: nearly all actives have a fitted effect of over 55% in size
How it was run: (§3)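 Five-concentration response, 48 h; readout is ATP-driven luciferase luminescence.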

Es-2 = experiment: as above; conditions: Gynecologic cancer cell panel viability, ATPlite luminescence, 48 h; series mostly up to 57.5 µM
How it was run: as §3

JEG-3 = experiment: as above; conditions: Gynecologic cancer cell panel viability, ATPlite luminescence, 48 h; series mostly up to 57.5 µM
How it was run: as §3

HACAT [2] = experiment: qHTS assay to identify novel small-molecules to repurpose for Merkel cell carcinoma treatment (AID 1296009); conditions: MCC and control cell lines, CellTiter-Glo viability, 72 h; series mostly up to 44.8 µM; note: nearly all actives have a fitted effect of over 60% in size
How it was run: as §2

MCC-13 = experiment: as above; conditions: MCC and control cell lines, CellTiter-Glo viability, 72 h; series mostly up to 46 µM
How it was run: as §2

MKL-1 = experiment: as above; conditions: MCC and control cell lines, CellTiter-Glo viability, 72 h; series mostly up to 46 µM
How it was run: as §2

CASKI = experiment: Primary qHTS to identify gynecologic anti-cancer compounds using libraries of approved drugs and bioactive compounds (AID 1345084); conditions: Gynecologic cancer cell panel viability, ATPlite luminescence, 48 h; series mostly up to 57.5 µM; note: nearly all actives have a fitted effect of over 55% in size
How it was run: as §3

HeLa = experiment: as above; conditions: Gynecologic cancer cell panel viability, ATPlite luminescence, 48 h; series mostly up to 57.5 µM
How it was run: as §3

WaGa = experiment: qHTS assay to identify novel small-molecules to repurpose for Merkel cell carcinoma treatment (AID 1296009); conditions: MCC and control cell lines, CellTiter-Glo viability, 72 h; series mostly up to 46 µM; note: nearly all actives have a fitted effect of over 60% in size
How it was run: as §2

Hek293T = experiment: Primary qHTS to identify gynecologic anti-cancer compounds using libraries of approved drugs and bioactive compounds (AID 1345084); conditions: Gynecologic cancer cell panel viability, ATPlite luminescence, 48 h, control line for the selectivity index; series mostly up to 57.5 µM; note: nearly all actives have a fitted effect of over 55% in size
How it was run: as §3

MCC-26 = experiment: qHTS assay to identify novel small-molecules to repurpose for Merkel cell carcinoma treatment (AID 1296009); conditions: MCC and control cell lines, CellTiter-Glo viability, 72 h; series mostly up to 46 µM; note: nearly all actives have a fitted effect of over 60% in size
How it was run: as §2

CAOV3 = experiment: Primary qHTS to identify gynecologic anti-cancer compounds using libraries of approved drugs and bioactive compounds (AID 1345084); conditions: Gynecologic cancer cell panel viability, ATPlite luminescence, 48 h; series mostly up to 57.5 µM; note: nearly all actives have a fitted effect of over 55% in size
How it was run: as §3
% is set by controls: 0 for no effect and ±100 for the full control effect; potency is the fitted concentration of half-maximal effect.

SMILES: Cc1cc(Nc2cc(N3CCN(C)CC3)nc(Sc3ccc(NC(=O)C4CC4)cc3)n2)n[nH]1
- Potency (HEK293): 7.43 µM (active) and 7.31 µM (active)
- Potency (HaCat [1]): 6.62 µM (active)
- Potency (KB-3-1): 8.33 µM (active) and 8.2 µM (active)
- Potency (NIH3T3): 16.6 µM (active) and 20.6 µM (active)
- Potency (MKL-2): inactive
- Potency (UISO): inactive
- Potency (C33A): inactive
- Potency (Es-2): inactive
- Potency (JEG-3): inactive

SMILES: C[C@@H]1CN(CC(=O)Nc2ccc3c(c2)Cc2cccc(-c4cc(=O)cc(N5CCOCC5)o4)c2S3)C[C@H](C)O1
- Potency (HEK293): 18.7 µM (active)
- outcome (HaCat [1]): inactive
- max response (KB-3-1): -19.5%
- Potency (HACAT [2]): inactive
- Potency (MCC-13): inactive
- Potency (MKL-1): inactive

SMILES: CNC(=O)c1ccccc1Nc1nc(Nc2ccc(N3CCOCC3)cc2OC)ncc1Cl
- Potency (HEK293): 3.32 µM (active)
- Potency (HaCat [1]): 2.96 µM (active) and 2.31 µM (active)
- Potency (KB-3-1): 2.64 µM (active) and 1.3 µM (active)
- Potency (NIH3T3): 1.05 µM (active)
- Potency (MKL-2): inactive
- Potency (UISO): 1.48 µM (active)
- Potency (CASKI): 10 µM (active)
- Potency (HeLa): 5.01 µM (active)
- Potency (JEG-3): inactive

SMILES: CC1(C)CC(=O)c2c(C(F)(F)F)nn(-c3ccc(C(N)=O)c(NC4CCC(OC(=O)CN)CC4)c3)c2C1 (stereo not drawn)
- Potency (HEK293): 118 nM (active) and 58 nM (active)
- Potency (HaCat [1]): 2.35 µM (active) and 517 nM (active)
- Potency (KB-3-1): 0.105 µM (active)
- Potency (NIH3T3): 418 nM (active) and 366 nM (active)
- Potency (MKL-2): inactive
- Potency (UISO): 0.264 µM (active)
- Potency (HeLa): inactive
- Potency (JEG-3): inactive

SMILES: CCn1cc(-c2ccnc3[nH]c(-c4cccc(CN(C)C)c4)cc23)c(-c2ccc(NC(=O)N(C)C)cc2)n1
- Potency (HEK293): 11.8 µM (active)
- Potency (HaCat [1]): 0.0893 µM (active)
- Potency (KB-3-1): 1.87 µM (active) and 63.2 nM (active)
- Potency (NIH3T3): 3.72 µM (active) and 632 nM (active)
- Potency (MKL-1): 0.0372 µM (active)
- Potency (MKL-2): 8.33 µM (active)
- Potency (UISO): 13.2 µM (active)
- Potency (WaGa): 0.0469 µM (active)
- Potency (C33A): inactive
- Potency (Hek293T): inactive

SMILES: c1nc2nc(Nc3ccc(N4CCOCC4)cc3)nc(NC3CCCCC3)c2[nH]1
- Potency (HEK293): 935 nM (active) and 252 nM (active)
- Potency (HaCat [1]): 2.64 µM (active) and 2 µM (active)
- Potency (KB-3-1): 4.18 µM (active)
- Potency (NIH3T3): 1.48 µM (active) and 2.24 µM (active)
- Potency (MKL-2): 16.6 µM (active)
- Potency (C33A): inactive
- Potency (Es-2): inactive
- Potency (HeLa): 2.82 µM (active)
- Potency (Hek293T): inactive

SMILES: Cc1nc(Nc2n[nH]c3c2CN(C(=O)N[C@H](CN(C)C)c2ccccc2)C3(C)C)c2sccc2n1
- Potency (HEK293): 20.9 nM (active) and 10.3 nM (active)
- Potency (HaCat [1]): 7.43 µM (active)
- Potency (KB-3-1): 2.35 µM (active) and 2.06 µM (active)
- Potency (NIH3T3): 1.16 µM (active)
- Potency (MCC-26): 14.8 µM (active)
- Potency (MKL-1): 1.48 µM (active)
- Potency (MKL-2): 2.64 µM (active)
- Potency (UISO): 1.48 µM (active)
- Potency (CASKI): 7.94 µM (active)
- Potency (Es-2): 8.91 µM (active)
- Potency (HeLa): 8.91 µM (active)
- Potency (Hek293T): 3.55 µM (active)

SMILES: Cc1nc2ccc(CN(C)c3ccc(C(=O)N[C@@H](CCC(=O)O)C(=O)O)s3)cc2c(=O)[nH]1
- Potency (HEK293): 0.0473 µM (active)
- Potency (HaCat [1]): 0.0332 µM (active)
- max response (KB-3-1): 1.14%
- Potency (NIH3T3): 0.119 µM (active)
- Potency (MKL-2): inactive
- Potency (WaGa): 0.0833 µM (active)
- Potency (C33A): inactive
- Potency (CASKI): inactive
- Potency (Hek293T): inactive
- Potency (JEG-3): 0.631 µM (active)

SMILES: COC(=O)Nc1nc2ccc(C(=O)c3ccc(F)cc3)cc2[nH]1
- Potency (HEK293): 590 nM (active) and 820 nM (active)
- outcome (HaCat [1]): inactive
- Potency (KB-3-1): 833 nM (active) and 1.46 µM (active)
- Potency (HACAT [2]): inactive
- Potency (C33A): inactive
- Potency (CAOV3): inactive
- Potency (Es-2): 8.91 µM (active)
- Potency (HeLa): 3.98 µM (active)

SMILES: Cn1cc(-c2[nH]c3cc(NC(=O)[C@H](N)C4CCCCC4)cc4c3c2C=NNC4=O)cn1
- Potency (HEK293): 3.32 µM (active) and 5.8 µM (active)
- max response (HaCat [1]): -8.38%
- Potency (KB-3-1): 5.9 µM (active) and 4.11 µM (active)
- Potency (NIH3T3): 14.8 µM (active)
- Potency (UISO): 0.418 µM (active)
- Potency (WaGa): 2.64 µM (active)
- Potency (CASKI): inactive
- Potency (JEG-3): inactive

SMILES: COc1cc(=C2C=c3ccccc3=N2)[nH]c1=Cc1[nH]c(C)cc1C
- Potency (HEK293): 8.33 µM (active)
- Potency (HaCat [1]): 20.9 µM (active)
- Potency (KB-3-1): 3.72 µM (active)
- Potency (NIH3T3): 18.7 µM (active)
- Potency (UISO): 13.2 µM (active)
- Potency (WaGa): 23.5 µM (active)

SMILES: O=C(O)Cn1nnc(-c2cc(N3CCC(Oc4cc(F)ccc4Br)CC3)no2)n1
- Potency (HEK293): 1.18 µM (active) and 1.3 µM (active)
- outcome (HaCat [1]): inactive
- Potency (KB-3-1): 3.72 µM (active) and 2.31 µM (active)
- Potency (HACAT [2]): inactive
- Potency (MCC-13): inactive
- Potency (MCC-26): inactive
- Potency (MKL-1): inactive
- Potency (MKL-2): inactive
- Potency (UISO): inactive
- Potency (WaGa): inactive
- Potency (C33A): inactive
- Potency (CASKI): inactive
- Potency (HeLa): inactive
- Potency (Hek293T): inactive
- Potency (JEG-3): inactive

SMILES: C1=CCOCc2cc(ccc2OCCN2CCCC2)Nc2nccc(n2)-c2cccc(c2)OCC1
- Potency (HEK293): 3.32 µM (active)
- Potency (HaCat [1]): 4.69 µM (active)
- Potency (KB-3-1): 2.96 µM (active)
- Potency (NIH3T3): 7.43 µM (active)
- Potency (MCC-26): 9.35 µM (active)
- Potency (MKL-2): 11.8 µM (active)
- Potency (UISO): 11.8 µM (active)
- Potency (WaGa): 9.35 µM (active)
